The text below walks through data of PubChem BioAssay (NCATS).

The structures appear in SMILES notation. Inconclusive results are not listed. Activity calls are given as the source filed them. The call rests on the fitted dose curve; in most records, active means well fitted inhibition curve with a large enough effect; inconclusive means small, poorly fitted or top-dose-only effect; inactive means no such curve, though single readings can be large or run the other way.
On the % scale 0 is the no-effect control and ±100 the full control effect.

The assay in a line: Primary qHTS for inhibitors of nuclear receptor binding SET domain protein 2 (NSD2) in an RCH-ACV wild type WT cells (2C) (AID 1645877). Further: nearly all actives have a fitted effect of over 70% in size. The settings on record: RCH-ACV (leukaemia line) NSD2 WT (2C) viability, CellTiter-Glo, 72 h; series mostly up to 44.9 µM; activity change, negative = cell killing: at the top concentration. For orientation: In qHTS, concentration-response curves come from the screen itself.
With `COc1cc(C2CC(=O)Nc3c2cc(Br)c2ccccc32)cc(OC)c1OC` (centres undefined), the “activity change, negative = cell killing” value was -1.51% (inactive).

`CCC(C)/C=C(C)/C=C/C1=CC2=C(Cl)C(=O)C(C)(OC(C)=O)C(=O)C2=CN1C(CCC(=O)O)C(=O)O` (centres undefined): the “activity change, negative = cell killing” value is -7.41% [at 17.3 µM] (inactive). `CC(=O)/C=C/C1C(C)CC(O[C@@H]2O[C@H](CO)[C@@H](O)[C@H](O)[C@H]2O)CC1(C)C` (some centres undefined): the result was inactive. For `CC12CC(c3ccoc3)OC(=O)C1CCC1(C)C2CCC(O)C1(C)O` (centres undefined), the “activity change, negative = cell killing” value was -15.3% (inactive).

As to `C/C(=C\C1CCC(C)C2CCC3(C)OC123)C(=O)O` (centres undefined), the “activity change, negative = cell killing” value was 2.73% (inactive).

Turning to `NC1Nc2ccccc2C1(N)CC1NC(=O)C(Cc2ccccc2)NC(=O)C(Cc2ccccc2)NC1=O` (centres undefined), the “activity change, negative = cell killing” value is -36.1% [at 17.3 µM] (inactive). The same measure, in the same setting: under `O=C(/C=C/c1ccc(O)c(O)c1)O[C@@H]1[C@@H](O)[C@H](OC2CCCCC2O)O[C@H](CO)[C@H]1O` (some centres undefined) stands -5.21% [at 17.3 µM] (inactive). Regarding `C=C1C(=O)OC[C@H]2C(C(=O)O)=CC3CC(C)(C)C[C@@]132` (some centres undefined), the call was inactive. `OC[C@@]1(O)CO[C@@H](OC[C@H]2O[C@@H](Oc3ccccc3)[C@H](O)[C@@H](O)[C@@H]2O)[C@@H]1O`: the “activity change, negative = cell killing” value is -0.274% (inactive). Same read-out and setting: under `C=C1C(OC(C)=O)CCC2(C)CC3(O)OC(=O)C(C)=C3CC12` (centres undefined) stands -19.6% (inactive); under `CC(C)(O)C1CCC2(C)CCCC(C)(O)C2C1` (centres undefined), -8% (inactive). With `O=C(/C=C/c1ccc(O)cc1)OCC1OC(O)C(OC2OC(CO)C(O)C(O)C2O)C(O)C1O` (centres undefined), the “activity change, negative = cell killing” value was -2.59% [at 17.3 µM] (inactive). Consider `CC1(C)C=Cc2c(ccc3c2N=C2C(C)(C)[C@@H]4C[C@]56CCCN5C(=O)[C@@]4(C[C@]23O)NC6=O)O1`, for which the “outcome” value was “inactive [at 17.3 µM]”. Take `C/C=C(\C)C(=O)OCC1OC(OCC2OC(OC3(CO)OC(CO)C(O)C3O)C(O)C(O)C2O)C(O)C(O)C1O` (centres undefined): the “activity change, negative = cell killing” value was -7.79% [at 17.3 µM] (inactive).
